# ChEMBL document CHEMBL4888484, “Replenishing the malaria drug discovery pipeline: Screening and hit evaluation of the MMV Hit Generation Library 1 (HGL1) against asexual blood stage Plasmodium falciparum ,using a nano luciferase reporter read-out” (2022)
# Screen size: about 4,800 compounds; about 410 (8.5%) showed an effect of 50% or more. This excerpt belongs to a sample that is enriched for strong results.
# System: Plasmodium falciparum
# Test: Confirmatory screen in NF54 pLDH assay, in single point, at 2uM, 72h
# Assay type: functional, Erythrocyte
# Settings: timepoint 72 hour
row,SMILES,% Inhibition [%]
1,O=S(=O)(Nc1ccc2nncn2c1)c1c(F)cccc1Cl,-18
2,CC[C@@]1(C)CCCN(C(=O)Cc2c(C)noc2Cl)C1,87
3,CCc1ccc(C(=O)N2CC[C@H](CC(=O)NCc3ccccc3)C2)cc1,10
4,Cc1ccc(S(=O)(=O)Cc2nc(-c3ccc(C(=O)Nc4ccc(C)cc4Cl)cc3)oc2C)cc1,14
5,COc1cc(NC(=O)c2ccccc2Cl)cc(S(=O)(=O)c2ccc(Cl)cc2)c1,-15
6,COc1ccccc1CNCCNC(=O)c1ccncc1,9
7,CN(C)C(=O)NCC1(NC(=O)N(C)C)CCC1,5
8,Cc1cccc(NC(=O)CCC(=O)OCC(F)(F)F)c1C,-1
9,Cc1cccc(NC(=O)CCC(=O)OCC(F)(F)C(F)F)c1C,1
10,Cc1oc(-c2ccn[nH]2)cc1S(=O)(=O)Nc1cccc(Cl)c1,4
11,CCc1cc(C(=O)N2CCCCC2)c2c(C)nn(-c3ccc(OC)cc3)c2n1,10
12,Cc1cc(Cn2c(=O)n(Cc3ccccc3)c3ccncc32)on1,7
13,COc1cc(-c2nc3ccccc3s2)ccc1OCc1cccc2ccccc12,0
14,Cc1ccccc1S(=O)(=O)N1CCN(c2c(C)n(-c3ccccc3)c(=O)n(CC(C)C)c2=O)CC1,14
15,COC(=O)C1C2CCC(C2)C1NC(=O)c1ccncc1 (stereo not given),2
16,O=C(Nc1cc(NC(=O)c2ccc(F)cc2)cc(Oc2cccnc2)c1)c1ccc(F)cc1,5
17,CN(Cc1nnc2n1CCC2)C(=O)Cc1cccs1,9
18,CC(=O)NCC(=O)N(Cc1ccco1)C1(C(=O)NC2CCCCC2)CCCCC1,8
19,CC(=O)c1ccc(NC(=O)Cn2c(-c3ccccc3)nc(C)cc2=O)cc1,10
20,COc1ccnc(NCc2ccc(N3CCOCC3)cc2)n1,10
21,COc1ccc(-c2noc(CCn3c(=O)[nH]c4cc5c(cc4c3=O)OCO5)n2)c(OC)c1,6
22,CCC(CC)C(=O)Nc1cccc(O)c1,7
23,c1cc2c(cc1[C@H]1NCCCCCCO1)OCO2,-5
24,Oc1cc(CC[C@H]2CCCCN2)cc(-c2cnc3ccccc3n2)c1,80
25,Clc1ccc(Cn2cc(CNCCCn3ccnc3)c3ccccc32)c(Cl)c1,100

row,SMILES,% Inhibition [%]
1,CCS(=O)(=O)Nc1ccc(Br)cc1Cl,-1
2,O=C(CN1CCC[C@H]1C1CCCC1)NCC1CCCCC1,61
3,O=C(CN1CCN(Cc2ccc(F)cc2)C1=O)NC1CCCCCCC1,0
4,C#CCNC(=O)[C@H](C#N)c1nc(C)c(C)s1,10
5,Cc1c2c(C(F)(F)F)cc(=O)n(CCC(=O)Nc3ncc(Cl)cc3Cl)c2nn1C,-7
6,CCCOc1cc(=O)c(C(=O)N2CCCC2)nn1-c1ccc(C)cc1,0
7,CCCN1CCN(S(=O)(=O)c2cccc3nonc23)CC1,11
8,O=C(Cc1c[nH]c2ccccc12)NC1(C(=O)NC2CCCC2)CCCCC1,8
9,O=C1C2C3C=CC(C3=C3CCCCC3)C2C(=O)N1c1cccc(Cl)c1 (stereo not given),15
10,CCn1ncc(NC(=O)c2cc(-c3ccccc3)on2)c1C,-19
11,CCOc1nc(C)nc2cc(-c3ccccc3)n(Cc3ccccc3)c12,13
12,Cc1ccc(S(=O)(=O)N2CCC[C@H](C(=O)NCc3cccc(NC(=O)N4CCCC4)c3)C2)s1,8
13,O=C(c1ccc2c(c1)OCO2)N1CCn2c1nc1ccccc12,3
14,C[n+]1ccccc1/C=C/c1c[nH]c2ccccc12,81
15,CC1=NN(c2ncc(C(F)(F)F)cc2Cl)C(=O)c2ccccc2O1,6
16,Cc1ccc(C(=O)N2CCCC23CCC3)nn1,-9
17,CN(C)c1ccc(NN=C2N=NN=N2)cc1,3
18,O=S1(=O)CCN(OCc2ccc(Cl)cc2)CC1,15
19,COc1cccc(S(=O)(=O)N2CCC(OCCOc3ccccc3)CC2)c1,7
20,O=C(NCCCN1CCOCC1)c1ccc(-c2cnc(NC3CCCCC3)nc2)cc1,-15
21,COc1ccc(CC2C(O)C(Cc3ccc(OC)cc3)C3CCC2N3C)cc1 (stereo not given),6
22,CCOc1ncc(Br)cc1C(=O)O,-19
23,Cc1ccc2nc(-c3cccc(NC(=O)c4ccc5c(c4)OCO5)c3)oc2c1,-7
24,COC(=O)[C@@H]1[C@@H](NC(=O)C2CCCC2)CCN1C(C)=O,1
25,CCN(CC(=O)Nc1ccc2c(c1)OCCO2)C(=O)CCc1c(C)noc1Cl,5

row,SMILES,% Inhibition [%]
1,O=C1c2ccccc2[C@@H](Nc2ccc3c(c2)OCCO3)N1c1ccccn1,-8
2,O=C(CN1CCN(Cc2ccccc2F)C1=O)NC1CCCCCCC1,-2
3,Cc1cnccc1NCCNCc1cccc(O)c1Cl,101
4,O=S(=O)(Nc1cccc2cccnc12)c1cccs1,64
5,Cc1ncsc1COC(=O)c1ccnc(N(C)C)c1,10
6,COc1ccc(-n2nc(C(=O)N3CCOCC3)c(=O)cc2OC)cc1,3
7,Cc1nnc(-c2ccccc2NC(=O)CCC2CCC(C)O2)o1 (stereo not given),-16
8,Cn1cc(NC(=O)Nc2cccc(OCC(F)F)n2)cn1,-7
9,CCOC(=O)CNc1ccc(F)c(Cl)c1,-3
10,COc1cc(CN(CC(N)=O)C(C)C)ccc1C,9
11,CCc1sc(N(C(=O)CCc2ccccc2)c2ccc(C)cc2C)nc1-c1ccc(OC)cc1,9
12,COc1ccc(CC(=N)Nc2cc3cc(OC)c(OC)cc3c(Cc3ccc(OC)c(OC)c3)n2)cc1OC,89
13,N#CC1(O)C(C2COC3(CCCCC3)O2)OC2OC3(CCCCC3)OC21 (stereo not given),10
14,COc1ccc([C@@H]2c3[nH]c4ccc(OC)cc4c3CCN2C(=O)NCc2ccc(F)cc2)cc1,4
15,CC(=O)Nc1ccc(NC(=O)CCC(C)C)cc1,-6
16,Fc1ccc(-c2cc3c(N4CCCCC4)nccn3n2)cc1,12
17,CN(C)CCCNCc1ccccc1F,10
18,COc1ccc2ccccc2c1C(=O)Nc1ccc(N2CCN(C)CC2)c(Cl)c1,4
19,FC(F)(F)C1CCCC(NCc2c[nH]nc2-c2cccnc2)C1 (stereo not given),3
20,Cc1sc2nc(-c3ccccn3)nc(NCC(=O)N3CCC(O)CC3)c2c1-c1ccccc1,23
21,COc1ccc(C)c2sc(N(CCCn3ccnc3)C(=O)Cc3ccc(F)cc3)nc12,85
22,CS(=O)(=O)N1CCC(C(=O)Nc2c(C(N)=O)sc3nc(C(F)F)cc(C4CC4)c23)CC1,5
23,Clc1ccc(-c2onc3c2CCCC3)cc1,9
24,O=C(Nc1nc2cccc(Cl)c2o1)c1cccc(F)c1,92
25,Fc1ccc(COc2ccc3ccccc3c2CNc2ccc(Br)cc2)cc1,10

row,SMILES,% Inhibition [%]
1,COc1cc(NC(=O)N2CC(c3noc(-c4ccccc4)n3)C2)cc(OC)c1OC,3
2,NC(=O)c1cc(Cl)c(Cl)c(Cl)c1,-22
3,CC1(C)c2ccccc2CCN1C(=O)CCc1ncc(-c2ccccc2)o1,8
4,Fc1cnc(OC2Cc3ccccc3C2)nc1,57
5,O=C(NCC1CCCCC1O)c1cnn2ccncc12 (stereo not given),-5
6,O=C(Cc1ccc(N(Cc2cccc(F)c2)C(=O)c2cccc(F)c2)cc1)NCCN1CCCCC1,29
7,CC(C)(C)n1ncc2c1NC(=O)C[C@@H]2c1c(F)cccc1Cl,-19
8,CC1CCN(Cc2ccc(CNCc3c[nH]nc3-c3ccc(F)cc3)cc2)CC1,50
9,Cc1ccc(NC(=O)Cn2c(C)nc3c(-c4ccccn4)nsc3c2=O)c(C)c1,12
10,N#Cc1ccc(O)c(NC(=O)c2snc(O)c2Cl)c1,-3
11,Cc1c(-c2ccc(F)cc2)[nH]c2ccc(CNc3nccc(N(C)C)n3)cc12,50
12,Cn1c(-c2ccc(Br)cc2)c[n+](CC(=O)c2ccc(Br)cc2)c1N,-4
13,Cc1ccc(C)c(C(=O)Cn2nc3ccc(-c4ccc(Cl)cc4)nn3c2=O)c1,6
14,COc1ccc(CNC(=O)c2ccc(N3C(=O)[C@@H]4Cc5c([nH]c6ccccc56)C(c5cccc(OC)c5)N4C3=O)cc2)cc1 (stereo not given in full),32
15,Cc1ccc(OCCNc2cc([C@H]3C[C@H](N)C3)nc(C3CC3)n2)cc1C,25
16,Cc1c(NC(=O)c2ccccc2-c2ccccc2)ccc(N2CCCC2=O)c1NC(=O)c1ccccc1-c1ccccc1,-15
17,CCc1c[nH]c(CNC(=O)C2(C(=O)NC3CC3)CCC2)n1,7
18,Cc1cc(C(=O)N2CCC3(CCNCC3)CC2)ccc1F,7
19,CC1CCC(N(C)C(=O)c2cc(S(=O)(=O)N3CCCCC3)ccc2N2CCCC2)CC1 (stereo not given),-10
20,Cc1ccnc(-c2noc(Cn3c(=O)c(C)cn(C)c3=O)n2)c1,4
21,CCNC(=O)c1nc(-c2ccncc2)cs1,-16
22,CN(c1nc2c(cnn2C)c(=O)[nH]1)C1CCCC1c1ccc(C(F)(F)F)cc1 (stereo not given),10
23,CC(C)CC[C@@H](CCNCCN(C)C)c1ccc(Cl)cc1,103
24,Cc1ccccc1CC(=O)Nc1ccc(-c2nc3ncccc3o2)cc1,5
25,O=C(c1cccc(COc2ccc(Br)cc2)c1)N1CCN(Cc2ccccc2)CC1,-14
